“And” between values parts separate entries of the source, which are not always exact repeats. Identical values can stand only once. Inconclusive results are not listed. A call without a number means that no potency is given here. The source holds several records for some structures; these can differ, active in one and inactive in another. The source made the active and inactive calls. Unless noted, calls follow the shape of the dose curve; as a rule, active = well fitted curve in the direction sought with a large enough effect in the repeat runs; inconclusive = weak or mixed curves; inactive = no such curve, though single readings can be large; an effect the other way counts as inactive or inconclusive.
Assays:
[1] = qHTS assay to identify aromatase inhibitors - cell viability counter screen (AID 743084);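 also: cells stimulated with testosterone during compound exposure; nearly all actives have a fitted effect of over 55% in size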; also: potency is read from the fitted curve at half-maximal effect
[2] = target: Aryl hydrocarbon receptor (Homo sapiens) (UniProt P35869); test: qHTS assay to identify small molecule that activate the aryl hydrocarbon receptor (AhR) signaling pathway (AID 743085); also: nearly all actives have a fitted effect of over 15% in size; also: potency is read from the fitted curve at half-maximal effect;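 as to activation: HG2L7.5c1 human HepG2 liver cells with stably integrated DRE-driven firefly reporter; series mostly up to about 70 µM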
Chain of Aryl hydrocarbon receptor (Homo sapiens) (P35869 whole entry, looked up): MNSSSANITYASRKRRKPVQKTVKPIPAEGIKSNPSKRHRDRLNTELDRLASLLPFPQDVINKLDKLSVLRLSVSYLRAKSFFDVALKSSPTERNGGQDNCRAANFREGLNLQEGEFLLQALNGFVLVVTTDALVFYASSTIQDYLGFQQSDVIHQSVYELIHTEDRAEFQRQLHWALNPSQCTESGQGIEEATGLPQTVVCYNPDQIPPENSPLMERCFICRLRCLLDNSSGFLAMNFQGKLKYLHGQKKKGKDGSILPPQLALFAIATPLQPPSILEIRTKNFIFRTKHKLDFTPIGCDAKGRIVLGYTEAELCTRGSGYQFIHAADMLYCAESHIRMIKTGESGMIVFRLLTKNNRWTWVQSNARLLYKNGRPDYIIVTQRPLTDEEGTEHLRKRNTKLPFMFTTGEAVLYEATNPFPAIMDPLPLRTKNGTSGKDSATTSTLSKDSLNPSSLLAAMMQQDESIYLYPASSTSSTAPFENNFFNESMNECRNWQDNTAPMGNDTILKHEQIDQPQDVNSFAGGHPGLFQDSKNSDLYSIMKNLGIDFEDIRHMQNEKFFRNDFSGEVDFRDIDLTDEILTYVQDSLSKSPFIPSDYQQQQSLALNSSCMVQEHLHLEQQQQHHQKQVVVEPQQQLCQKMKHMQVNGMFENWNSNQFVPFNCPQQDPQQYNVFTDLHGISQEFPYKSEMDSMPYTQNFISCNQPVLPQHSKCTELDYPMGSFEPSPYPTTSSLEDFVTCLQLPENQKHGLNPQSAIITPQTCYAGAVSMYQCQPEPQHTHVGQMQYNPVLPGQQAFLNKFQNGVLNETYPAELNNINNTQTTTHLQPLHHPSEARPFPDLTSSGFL
Summary of the method: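 A multiplexed format paired cell viability (CellTiter-Fluor fluorescence) with AhR-dependent luciferase output (ONE-Glo luminescence) in the same wells of HepG2 DRE-luc cells after 24 h compound exposure at 37C.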

[3] = qHTS assay to identify small molecule that activate the aryl hydrocarbon receptor (AhR) signaling pathway - cell viability counter screen (AID 743086); also: nearly all actives have a fitted effect of over 45% in size; also: potency is read from the fitted curve at half-maximal effect
Summary of the method: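 Cytotoxicity counter screen: CellTiter-Fluor signal (30 min, 37 C) in 4000 HepG2 cells/well carrying the DRE-luciferase reporter, following 24 h compound exposure at 37 C.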

[4] = target: Peroxisome proliferator-activated receptor gamma (Homo sapiens) (UniProt P37231); test: qHTS assay to identify small molecule agonists of the peroxisome proliferator-activated receptor gamma (PPARg) signaling pathway (AID 743094; active = well fitted activation curve with a large enough effect in the signal ratio in the repeat runs, not every such curve was filed as active; the % refers to the signal ratio)
Chain of Peroxisome proliferator-activated receptor gamma (Homo sapiens) (P37231 whole entry, looked up): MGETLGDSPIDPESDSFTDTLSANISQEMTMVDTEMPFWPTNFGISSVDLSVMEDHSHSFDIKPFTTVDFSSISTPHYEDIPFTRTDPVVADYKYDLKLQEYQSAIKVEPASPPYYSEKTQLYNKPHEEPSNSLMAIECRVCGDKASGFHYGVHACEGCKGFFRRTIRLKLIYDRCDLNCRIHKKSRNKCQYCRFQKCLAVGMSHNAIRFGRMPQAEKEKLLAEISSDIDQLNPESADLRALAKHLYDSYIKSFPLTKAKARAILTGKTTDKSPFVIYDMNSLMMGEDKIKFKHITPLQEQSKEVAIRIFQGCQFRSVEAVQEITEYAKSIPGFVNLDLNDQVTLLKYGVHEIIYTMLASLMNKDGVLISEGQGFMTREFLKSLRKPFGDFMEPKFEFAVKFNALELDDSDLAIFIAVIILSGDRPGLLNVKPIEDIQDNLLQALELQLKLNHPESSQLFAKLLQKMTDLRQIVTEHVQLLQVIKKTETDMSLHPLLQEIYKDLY
Summary of the method: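 Cells from the PPARg UAS-bla HEK293H line are plated and incubated 5 h at 37C. Compounds in DMSO are pinned in and left 17 h at 37C. LiveBLAzer B/G substrate is then added for 1 h at room temperature before fluorescence is measured.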

[5] = qHTS assay to identify small molecule antagonists of the peroxisome proliferator-activated receptor gamma (PPARg) signaling pathway - cell viability counter screen (AID 743194); details: Potency: co-treated with 50 nM rosiglitazone unless noted; also: nearly all actives have a fitted effect of over 55% in size; also: potency is read from the fitted curve at half-maximal effect
Summary of the method: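 Viability was measured as CellTiter-Glo luminescence in GeneBLAzer PPARg UAS-bla HEK293H cells. These cells had been exposed 17 h at 37 C to compounds together with rosiglitazone at 50 nM final, with the beta-lactamase readout taken in the same wells.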

[6] = qHTS assay for small molecule agonists of the antioxidant response element (ARE) signaling pathway - cell viability counter screen (AID 743203; calls by dose curve; also: nearly all actives have a fitted effect of over 55% in size; also: potency is read from the fitted curve at half-maximal effect)
Summary of the method: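 Cytotoxicity was tested in parallel with the ARE reporter screen. ARE-bla HepG2 cells were exposed to compounds for 16 hrs, and viability was taken from CellTiter-Glo luminescence.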

[7] = qHTS assay for small molecule activators of the heat shock response signaling pathway - cell viability counter screen (AID 743209); also: nearly all actives have a fitted effect of over 50% in size; also: potency is read from the fitted curve at half-maximal effect
Summary of the method: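 Cytotoxicity counter screen run in parallel with the HSE beta-lactamase reporter, using the same wells. HeLa HSE-bla cells received compound for 5 h at 37 C; ATP-based CellTiter-Glo luminescence was measured after 30 min at room temperature.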

[8] = qHTS assay for small molecule activators of the heat shock response signaling pathway (AID 743210; active = well fitted activation curve with a large enough effect in the signal ratio in the repeat runs, with a control signal flat, not every such curve was filed as active; the % refers to the signal ratio; also: series mostly up to about 63 µM)
Summary of the method: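 Compound exposure lasted 5 h at 37 C in HeLa cells carrying a heat-shock-element-driven beta-lactamase reporter. Read-out: fluorescence intensity after 2.5 h room-temperature loading with LiveBLAzer B/G FRET substrate.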

[9] = target: Peroxisome proliferator-activated receptor gamma (Homo sapiens) (UniProt P37231); test: qHTS assay to identify small molecule antagonists of the peroxisome proliferator-activated receptor gamma (PPARg) signaling pathway (AID 743191; calls by dose curve; also: series mostly up to about 63 µM; nearly all actives have a fitted effect of over 30% in size)
Summary of the method: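 Beta-lactamase reporter under UAS control in HEK293H PPARg-bla cells; compound treatment 17 h at 37C. Read-out: fluorescence intensity after 1 h room-temperature incubation with LiveBLAzer B/G FRET substrate.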

[10] = qHTS assay for small molecule agonists of the antioxidant response element (ARE) signaling pathway (AID 743202; active = well fitted activation curve with a large enough effect in the signal ratio in the repeat runs, not every such curve was filed as active; the % refers to the signal ratio; also: potency is read from the fitted curve at half-maximal effect)
Summary of the method: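 After 16 hours of compound treatment at 37 C, HepG2 cells with a stably integrated ARE-driven beta-lactamase reporter were loaded 2 hours at room temperature with LiveBLAzer B/G FRET substrate and fluorescence intensity measured.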

| Structure (SMILES) | Potency [1] | Potency [2] | Potency [3] | outcome [4] | Potency [5] | Potency [6] | Potency [7] | outcome [8] | Potency [9] | Potency [10] |
| --- | --- | --- | --- | --- | --- | --- | --- | --- | --- | --- |
| COP(=O)(OC)C(O)C(Cl)(Cl)Cl (configuration not stated) | inactive | inactive | inactive | inactive | inactive | inactive | inactive | inactive |  |  |
| COc1ccccc1N | inactive | 54.4 µM (active) and inactive | inactive | inactive | inactive | inactive | inactive | inactive | inactive | inactive |
| Cc1cc(Cl)ccc1N | inactive | 31.3 µM (active) and 33.6 µM (active) | inactive | inactive | inactive | inactive | inactive | inactive | inactive | inactive |
| CCCn1cc[n+](C)c1 | inactive |  | inactive | inactive | inactive | inactive | inactive | inactive | inactive | inactive |
| CCCC[N+]1(C)CCCC1 | inactive |  | inactive |  | inactive | inactive | inactive | inactive |  | inactive |
| CCC[N+]1(C)CCCCC1 | inactive | inactive | inactive |  | inactive | inactive | inactive | inactive |  | inactive |
| CCCCCCCCCCCC(=O)O | inactive |  | inactive |  | inactive | inactive | inactive |  |  | inactive |
| CC[N+](CC)(CC)CC | inactive | inactive | inactive |  | inactive | inactive | inactive | inactive |  | inactive |
| O=C(O)c1ccccc1O |  |  | inactive |  | inactive | inactive | inactive |  |  | inactive |
| O=C(O)COc1ccc(Cl)cc1Cl |  |  | inactive |  | inactive | inactive | inactive |  |  | inactive |
| CCCCCCCCCCCCCC[P+](CCCCCC)(CCCCCC)CCCCCC | 24.4 µM (active) and 12.3 µM (active) | inactive | 61.4 µM (active) and 54.9 µM (active) and inactive |  | 24.7 µM (active) and 7.82 µM (active) and 2.45 µM (active) | 24.4 µM (active) and 15.5 µM (active) and inactive | 6.19 µM (active) and 7.82 µM (active) | inactive |  | inactive |
| CC[n+]1ccccc1 | inactive and 54 µM (active) |  | inactive | inactive | inactive | inactive | inactive |  | inactive | inactive and 2.71 µM (active) |
| CCCCCCCCCCCCn1cc[n+](C)c1 |  |  |  |  |  |  |  | inactive |  | inactive |
| C=CCOC(Cn1ccnc1)c1ccc(Cl)cc1Cl (configuration not stated) | inactive |  | inactive | inactive | inactive | inactive | inactive |  | inactive |  |
| O=C(O)c1nc(Cl)ccc1Cl | inactive | 22.4 µM (active) and inactive | inactive |  | inactive | inactive | inactive | inactive |  | inactive |
| CCCCCC[n+]1ccccc1 | inactive | inactive | inactive |  | inactive | inactive | inactive | inactive |  | 43.2 µM (active) and inactive and 17.2 µM (active) |
| O=C(O)CCl | inactive |  | inactive | inactive | inactive | inactive | inactive | inactive | inactive | inactive |
| CCCCCCn1cc[n+](C)c1 | inactive | inactive | inactive |  | inactive | inactive | inactive |  |  |  |
